Data on 59 compounds can be found in PubChem BioAssay AID743261 (The Scripps Research Institute Molecular Screening Center, 2014).

The whole screen tested about 3,300 compounds, of which about 35 (1%) were called active. Only a sample is shown. Values without a mark were called inactive. Cut-off read from the data, not from the text of the source: active = inhibition above about 11%; inactive = the rest.

For the assay, the target named is 1-phosphatidylinositol 4,5-bisphosphate phosphodiesterase beta-3 (Homo sapiens) (UniProt Q01970). As to the kind of experiment: PLC-beta3 inhibitor confirmation, biochemical, fluorescence, purified enzyme (AID 743261). The conditions noted are these: purified PLC-beta3, fluorogenic substrate fluorescence; at 12.3 µM; active compounds read high.
Chain of 1-phosphatidylinositol 4,5-bisphosphate phosphodiesterase beta-3 (Homo sapiens) (Q01970 whole entry, looked up): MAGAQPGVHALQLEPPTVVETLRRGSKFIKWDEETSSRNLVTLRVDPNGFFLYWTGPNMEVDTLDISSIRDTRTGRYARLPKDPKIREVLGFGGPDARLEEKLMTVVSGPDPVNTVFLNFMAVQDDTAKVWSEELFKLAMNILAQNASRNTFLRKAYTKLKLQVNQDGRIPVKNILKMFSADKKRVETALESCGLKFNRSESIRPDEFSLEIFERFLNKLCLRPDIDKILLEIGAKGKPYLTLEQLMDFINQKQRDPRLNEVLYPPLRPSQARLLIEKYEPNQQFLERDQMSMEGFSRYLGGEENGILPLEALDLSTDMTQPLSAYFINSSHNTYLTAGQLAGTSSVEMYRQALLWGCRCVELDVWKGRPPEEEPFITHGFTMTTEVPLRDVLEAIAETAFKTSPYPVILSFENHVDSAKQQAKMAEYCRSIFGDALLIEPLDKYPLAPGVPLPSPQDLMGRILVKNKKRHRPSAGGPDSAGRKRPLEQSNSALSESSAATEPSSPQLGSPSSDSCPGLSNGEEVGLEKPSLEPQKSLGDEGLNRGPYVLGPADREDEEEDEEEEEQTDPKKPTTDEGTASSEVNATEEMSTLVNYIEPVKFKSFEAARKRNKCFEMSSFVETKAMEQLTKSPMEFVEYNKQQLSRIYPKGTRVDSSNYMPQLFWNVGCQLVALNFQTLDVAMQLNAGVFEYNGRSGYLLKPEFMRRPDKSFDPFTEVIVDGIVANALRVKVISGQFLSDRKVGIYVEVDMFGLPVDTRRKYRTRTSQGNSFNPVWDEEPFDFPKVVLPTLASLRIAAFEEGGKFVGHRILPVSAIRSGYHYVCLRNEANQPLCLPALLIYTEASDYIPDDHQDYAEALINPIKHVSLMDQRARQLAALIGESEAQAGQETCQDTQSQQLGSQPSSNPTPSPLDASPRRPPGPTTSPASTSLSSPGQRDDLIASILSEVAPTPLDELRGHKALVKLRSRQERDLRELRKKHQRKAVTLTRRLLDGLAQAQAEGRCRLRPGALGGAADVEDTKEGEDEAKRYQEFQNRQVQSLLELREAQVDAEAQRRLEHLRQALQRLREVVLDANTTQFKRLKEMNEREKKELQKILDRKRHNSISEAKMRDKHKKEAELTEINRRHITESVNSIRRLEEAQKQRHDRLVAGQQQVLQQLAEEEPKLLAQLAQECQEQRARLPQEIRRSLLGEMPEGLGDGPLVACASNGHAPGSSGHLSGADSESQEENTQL
As to `COc1cc(OC)nc(S(C)(=O)=O)n1`, the inhibition was -3.28%. The same measure for `O=C(NCCCN1CCCCC1)C1CC(=O)N(CCc2ccccc2)C1` (centres undefined): 1.91%; for `Cc1ccc(-n2ncc3c2CC(C)(C)CC3NC(=O)CCc2cnn(C)c2)cc1` (centres undefined): 0.66%; for `O=C(C1CCCO1)N1CCN(C(=S)Nc2cccc(Cl)c2)CC1` (centres undefined): -2.93%.

Consider `Cc1ccc(C(=O)N2CCN(C(=O)N3CCOCC3)CC2)cc1`, for which the inhibition is -1.36%. With `CNC(=O)n1ccc(C(=O)N2CCCCC2)n1`, the inhibition was -1.25%. On to `CCCCNc1ccc(C(=O)Nc2cccc(C)n2)cc1[N+](=O)[O-]`, for which the inhibition is -2.68%. Under `FC(F)(F)c1cnc(Oc2ccccc2-c2nnc(-c3ccc(Cl)cc3)o2)c(Cl)c1` stands -7.7%. Under `COCCNC(=O)C(c1ccc(O)cc1)N(C(=O)CCC(=O)Nc1nccs1)c1ccc(C)cc1` (centres undefined) stands -0.24%; under `NC1=CC(=O)C(=O)c2cccnc21`, -2.06%; under `COc1ccc(/C(C)=N/N2CCOCC2)c(O)c1`, -14.9%.

Take `Cc1c(C#N)c2ncn(CC#N)c(=O)c2n1-c1ccccc1`: the inhibition is -2.4%. The same measure for `Clc1ccc(C2[C@H]3CN(CC4CCCCC4)[C@H](c4ccccc4)C34CC2(c2cccnc2)C4)cn1` (some centres undefined): -4.05%.

For the compound `N#Cc1c(NC(=O)C2CCCO2)sc2c1CCCCC2` (centres undefined), the inhibition is -7.76%. For the compound `O=S(=O)(c1ccc(F)cc1)N1CCN(C(=S)NC2CCCC2)CC1`, the inhibition was -3.43%. With `O=C(CSc1nnc(-c2ccncc2)n1C1CCCCC1)Nc1ccccc1`, the inhibition is -1.28%. On to `COc1ccc(C(CNC(=O)c2cc(S(=O)(=O)Nc3cccc(C)c3)ccc2C)N2CCCC2)cc1` (centres undefined), for which the inhibition is -3.32%. The same measure for `O=C1CS(=O)CN1c1ccc(Oc2ccccc2)cc1` (centres undefined): 0.56%; for `CC(=O)c1c(C)[nH]c(C(=O)OCC(=O)Nc2cc(S(=O)(=O)N3CCCCC3)ccc2C)c1C`: 2.76%. Under `Cc1nc2ccc(NC(=O)c3cccc(S(=O)(=O)N4CCOCC4)c3)cc2s1` stands -9.8%. The same measure for `Cc1nc2ccccc2nc1CC(O)(c1ccccc1)c1ccccc1`: 1.99%; for `COc1ccc(CCNC(=O)COC(=O)Cc2ccccc2F)cc1`: -2.27%. Consider `O=c1c2ccccc2c(-c2ccccc2)nn1Cc1ccccc1`, for which the inhibition was -6.9%. Take `CC(C)C(NC(=O)C1CCC(C(C)(C)C)CC1)C(=O)NCCCN1CCCCC1` (centres undefined): the inhibition is 0.28%. Regarding `O=C1NC2(CCCCC2)N=C1c1ccccc1`, the inhibition was -4.41%. The same measure for `Cc1ccc(S(=O)(=O)N2CCCCC2)cc1NC(=O)CCNC(=O)c1ccccc1`: -5.41%; for `CCC1S/C(=N/N=C/c2ccco2)NC1=O` (centres undefined): 3.39%. The same measure for `CCCCc1nc2ccccc2c(NC(=O)CN2CCN(C)CC2)c1CCC`: -2.31%. For `NC1=NN(c2cccc(C(=O)O)c2)C(=O)C1`, the inhibition was 0.11%. As for `CN(C(=O)c1cccc(NC(=O)Cc2cccc([N+](=O)[O-])c2)c1)C1CCCCC1`, the inhibition is 2.33%.

On to `Cc1cccc([C@@H]2[C@@H]3C(=O)N(Cc4ccccc4)C(=O)[C@@H]3[C@]3(Cc4ccc(Cl)cc4)C(=O)N(c4cccc(Cl)c4)C(=O)N23)c1`, for which the inhibition is 5.38%. Under `Cc1cccc(NC(=O)c2ccc3c(=O)n(CC4CCCO4)c(=S)[nH]c3c2)c1` (centres undefined) stands 1.92%; under `COc1ccc(/C=C2\N=C3CCCN3C2=O)cc1`, -5.85%; under `Cc1nc(Nc2ccccc2C)c2cnn(C)c2n1`, -0.91%.

For the compound `O=C(O)c1ccc(Cn2c(=S)[nH]c3cc(Cl)ccc3c2=O)cc1`, the inhibition is -7.23%. In the case of `Cc1cc(C)c(NC(=O)CN2CCOCCOCCOCCOCC2)c(C)c1`, the inhibition was 0.38%. The same measure for `COC(=O)CN1C(=O)C(O)=C(C(C)=O)C1c1ccc([N+](=O)[O-])cc1` (centres undefined): 2.66%; for `CC(C)CCSc1ncnc2c1oc1nc3c(cc12)COC(C)(C)C3`: -2.11%. As to `CNC(=O)c1ccc(NC(=O)c2cccc(C(F)(F)F)c2)cc1`, the inhibition is -1.78%. Regarding `Cc1cc2nc(SCCN3CCOCC3)[nH]c2cc1C`, the inhibition is 0.27%. Under `S=c1[nH]nc(-c2cccnc2)n1/N=C/C(Cl)=C\c1ccccc1` stands -5.69%; under `Cc1ccc(S(=O)(=O)Cn2nnnc2CN2CCN(Cc3ccc4c(c3)OCO4)CC2)cc1`, 2.26%. Under `CCOC(=O)[C@]12CCCC=C1N(CCCOC)C(=O)[C@@H]2CC(=O)N1CCOCC1` stands -1.19%. The same measure for `CC1(C(=O)NCc2ccccc2)CSCC(=O)N1CCCN1CCOCC1` (centres undefined): -2.02%; for `O=C1c2ccccc2S(=O)(=O)N1CC(O)Cn1c2ccccc2c2ccccc21` (centres undefined): -0.97%.

As to `CCN(CC)Cc1csc2ccc(Br)cc12`, the inhibition was 0.36%. Under `O=C(NCc1ccc(F)cc1F)[C@@H]1CCCN1C(=O)[C@@H]1CCCN1C(=O)c1cccc(Cl)c1` stands -0.65%; under `COCCCN(C(=S)Nc1c(C)cc(C)cc1C)C(C)c1ccncc1` (centres undefined), 3.06%; under `C/C(CC(C)C)=N\Oc1nc(C)cc(C)n1`, -3.23%. Regarding `C=CCSC(CC)(CC)C(N)=O`, the inhibition is 3.18%.

`COc1ccc(S(=O)(=O)N2CCC(C(=O)OCC(=O)c3ccccc3)CC2)cc1[N+](=O)[O-]`: the inhibition is 0.58%. Under `CC1Oc2ccccc2N(Cc2cccnc2)C1=O` (centres undefined) stands -1.95%; under `Cc1ccc(NC(=S)N(Cc2ccco2)C(C)c2cccs2)cc1` (centres undefined), -0.01%. In the case of `CC(C)n1c(CN2CCN(Cc3ccccc3)CC2)nc2ccccc21`, the inhibition is -2%.

For `Cc1ccc(C(=O)Nc2ccc(C)c(S(=O)(=O)N(C)C)c2)s1`, the inhibition is -7.5%.

For the compound `CS(=O)(=O)N(Cc1ccc(Cl)cc1)c1ccc(C(=O)NCCSCc2ccco2)cc1`, the inhibition was 1.86%. Turning to `CCn1c(/C=C/Nc2ccccc2)[n+](CC)c2ccc(C(=O)OCC(F)(F)F)cc21`, the inhibition was -12.7%. Under `COc1ccccc1C(=O)N1C(CC(=O)Nc2ccccc2C)C(=O)NC2CCCCC21` (centres undefined) stands -8.41%; under `CCOC(=O)C1CCN(C(=O)c2ccccc2N(C)S(=O)(=O)c2ccccc2)CC1`, 1.21%.

Broadly, the inhibition is the change of the read-out against control, counted positive when it falls.
